Experimental findings from PubChem BioAssay (NCATS) are described below.

Results filed as inconclusive are left out. Activity calls are given as the source filed them. The call rests on the fitted dose curve; in most records, active means well fitted curve in the direction sought with a large enough effect; inconclusive means small, poorly fitted or top-dose-only effect, or another doubt; inactive means no such curve, though single readings can be large; an effect the other way counts as inactive or inconclusive.
Further: 0% is about no effect.

Transient receptor potential cation channel subfamily V member 1 (Homo sapiens), sequence (Q8NER1 whole entry, looked up): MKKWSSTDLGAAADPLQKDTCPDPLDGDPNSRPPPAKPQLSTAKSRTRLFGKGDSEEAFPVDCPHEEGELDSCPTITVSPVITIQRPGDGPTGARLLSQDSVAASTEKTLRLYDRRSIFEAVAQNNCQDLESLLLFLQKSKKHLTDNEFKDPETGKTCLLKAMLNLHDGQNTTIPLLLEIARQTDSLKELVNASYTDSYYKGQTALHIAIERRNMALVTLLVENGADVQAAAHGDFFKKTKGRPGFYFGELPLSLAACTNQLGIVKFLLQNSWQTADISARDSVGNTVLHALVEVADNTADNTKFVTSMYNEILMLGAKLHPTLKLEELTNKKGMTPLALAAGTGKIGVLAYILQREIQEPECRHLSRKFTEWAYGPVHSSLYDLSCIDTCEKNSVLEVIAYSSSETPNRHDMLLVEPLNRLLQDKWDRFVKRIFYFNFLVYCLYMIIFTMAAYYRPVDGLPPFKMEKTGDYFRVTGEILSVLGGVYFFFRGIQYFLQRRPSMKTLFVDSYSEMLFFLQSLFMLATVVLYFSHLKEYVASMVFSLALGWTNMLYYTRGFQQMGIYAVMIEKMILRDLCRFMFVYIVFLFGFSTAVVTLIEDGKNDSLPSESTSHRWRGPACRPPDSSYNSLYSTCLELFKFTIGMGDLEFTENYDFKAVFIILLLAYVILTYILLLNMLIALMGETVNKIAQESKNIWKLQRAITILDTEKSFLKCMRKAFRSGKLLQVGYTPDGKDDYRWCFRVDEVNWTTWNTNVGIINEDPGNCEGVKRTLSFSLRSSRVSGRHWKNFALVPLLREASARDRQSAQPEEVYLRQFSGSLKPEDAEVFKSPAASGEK
D(1A) dopamine receptor (Homo sapiens), sequence (P21728 whole entry, looked up): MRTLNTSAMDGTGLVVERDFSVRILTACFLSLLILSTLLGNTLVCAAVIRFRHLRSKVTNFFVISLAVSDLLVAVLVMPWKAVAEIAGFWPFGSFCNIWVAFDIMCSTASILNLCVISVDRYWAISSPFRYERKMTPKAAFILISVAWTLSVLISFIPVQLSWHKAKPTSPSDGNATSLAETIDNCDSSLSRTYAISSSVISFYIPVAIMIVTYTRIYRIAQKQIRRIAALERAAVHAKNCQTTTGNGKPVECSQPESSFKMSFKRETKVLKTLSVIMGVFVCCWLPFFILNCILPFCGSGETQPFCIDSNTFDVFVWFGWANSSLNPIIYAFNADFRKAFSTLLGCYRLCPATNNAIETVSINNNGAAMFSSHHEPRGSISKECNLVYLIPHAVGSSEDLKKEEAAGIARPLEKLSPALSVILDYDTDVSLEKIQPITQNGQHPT

The first assay concerns the target Transient receptor potential cation channel subfamily V member 1 (Homo sapiens) (UniProt Q8NER1). The experiment in a line: HTS Assay for Compounds that Act as Enhancers of the Vanilloid Receptor 1 (AID 488979). The note with it: TRPV1-expressing cells, enhancer of channel activity, stimulated with capsaicin at EC20; series mostly up to 41.7 µM; activity change, positive = enhancement: at the top concentration. A digest of the protocol: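 TRPV1-expressing cells loaded with Fluo-8 calcium dye; compounds added and calcium influx read kinetically for 3 min (agonist phase), then capsaicin at EC20 added and read 2 min more for enhancement. Fluorescence ex 480/em 520 nm.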
Consider `CC(CCc1ccc(O)cc1)NCCc1ccc(O)c(O)c1` (stereo not drawn), for which the “activity change, positive = enhancement” value was 7.9% (inactive).
Regarding `COc1cc2c(c(OC)c1OC)-c1ccc(OC)c(=O)cc1[C@@H](NC(C)=O)CC2`, the “activity change, positive = enhancement” value is 2.4% (inactive).
As for `O=c1c(O)c(-c2ccc(O)c(O)c2)oc2cc(O)cc(O)c12`, the “activity change, positive = enhancement” value is 10.9% (inactive).
The same measure, in the same setting: next, `CCOC(=O)Nc1ccc(NCc2ccc(F)cc2)nc1N`: -23.1% (inactive); `CC(COc1ccccc1)N(CCCl)Cc1ccccc1` (stereo not drawn): -19.9% (inactive).
In the case of `CN1C2CCC1CC(OC(=O)C(CO)c1ccccc1)C2` (stereo not drawn), the result was inactive.
`Cc1cnc(C(=O)NCCc2ccc(S(=O)(=O)NC(=O)NC3CCCCC3)cc2)cn1`: the “activity change, positive = enhancement” value was -3.62% (inactive).
Same read-out and setting: next, `CN1CCC(=C2c3ccccc3CC(=O)c3sccc32)CC1`: 24% (inactive); `NCCCCCC(=O)O`: -8.84% (inactive); `CN1C(C(=O)Nc2ccccn2)=C(O)c2ccccc2S1(=O)=O`: -8.54% (inactive).
Regarding `CC[N+](CC)(CC)CCOc1cccc(OCC[N+](CC)(CC)CC)c1OCC[N+](CC)(CC)CC`, the “activity change, positive = enhancement” value is 6.34% (inactive).
As to `Clc1ccc(C(c2ccccc2Cl)C(Cl)Cl)cc1` (stereo not drawn), the “activity change, positive = enhancement” value was -17.7% (inactive).
Same read-out and setting: under `CN(Cc1cnc2nc(N)nc(N)c2n1)c1ccc(C(=O)N[C@@H](CCC(=O)O)C(=O)O)cc1` stands -10.3% (inactive).
For `CC(C)C(=O)Nc1ccc([N+](=O)[O-])c(C(F)(F)F)c1`, the “activity change, positive = enhancement” value was -8.42% (inactive).
Same read-out and setting: under `Cc1ccccc1N1C(=O)c2cc(S(N)(=O)=O)c(Cl)cc2NC1C` (stereo not drawn) stands -0.462% (inactive).

The target of a further assay is Thyrotropin receptor (Homo sapiens) (UniProt P16473). In words: qHTS Assay for Antagonists of the Thyroid Stimulating Hormone Receptor (AID 488980). The note with it: TSHR-expressing cells, cAMP antagonist read-out; series mostly up to 57.5 µM; activity, negative = inhibition: at the top concentration. A digest of the protocol: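 Cells expressing human TSHR (HEK293) are dispensed in HBSS/HEPES containing 70 uM RO 20-1724, compound is added, then TSH at EC80 (4 nM final). Antibody in lysis buffer follows, 30 minutes at room temperature before HTRF detection.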
Thyrotropin receptor (Homo sapiens), sequence (P16473 whole entry, looked up): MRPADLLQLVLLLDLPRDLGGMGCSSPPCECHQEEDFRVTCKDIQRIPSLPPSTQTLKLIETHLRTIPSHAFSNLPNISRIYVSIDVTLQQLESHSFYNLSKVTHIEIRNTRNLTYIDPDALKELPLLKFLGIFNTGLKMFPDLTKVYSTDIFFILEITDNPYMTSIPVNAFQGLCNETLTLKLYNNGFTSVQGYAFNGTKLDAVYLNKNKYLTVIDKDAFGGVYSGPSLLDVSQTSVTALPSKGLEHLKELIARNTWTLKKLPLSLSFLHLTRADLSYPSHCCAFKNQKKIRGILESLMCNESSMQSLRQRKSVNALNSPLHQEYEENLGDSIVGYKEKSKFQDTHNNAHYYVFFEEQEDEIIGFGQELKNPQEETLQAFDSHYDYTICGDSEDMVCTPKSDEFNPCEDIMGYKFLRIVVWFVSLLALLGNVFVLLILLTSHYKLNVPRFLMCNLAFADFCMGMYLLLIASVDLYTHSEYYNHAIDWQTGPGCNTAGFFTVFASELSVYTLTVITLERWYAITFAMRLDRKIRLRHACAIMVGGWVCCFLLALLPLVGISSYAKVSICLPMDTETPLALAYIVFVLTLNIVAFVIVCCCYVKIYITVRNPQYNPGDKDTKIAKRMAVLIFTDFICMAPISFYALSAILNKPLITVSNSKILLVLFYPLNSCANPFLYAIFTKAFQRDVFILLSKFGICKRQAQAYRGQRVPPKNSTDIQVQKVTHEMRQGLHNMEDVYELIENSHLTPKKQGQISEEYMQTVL
Background: Quantitative high-throughput screening tests each substance at several concentrations.
On to `CC(CCc1ccc(O)cc1)NCCc1ccc(O)c(O)c1` (stereo not drawn), for which the “activity, negative = inhibition” value was 0.0078% (inactive).
For the compound `COc1cc2c(c(OC)c1OC)-c1ccc(OC)c(=O)cc1[C@@H](NC(C)=O)CC2`, the “activity, negative = inhibition” value is -0.893% (inactive).
The same measure, in the same setting: next, `O=c1c(O)c(-c2ccc(O)c(O)c2)oc2cc(O)cc(O)c12`: -0.344% (inactive).
Regarding `CCOC(=O)Nc1ccc(NCc2ccc(F)cc2)nc1N`, the “activity, negative = inhibition” value was -0.923% (inactive).
Same read-out and setting: next, `CC(COc1ccccc1)N(CCCl)Cc1ccccc1` (stereo not drawn): -1.95% (inactive).
Still for that read-out and setting: under `O=C(CCCN1CCC(O)(c2ccc(Cl)cc2)CC1)c1ccc(F)cc1` stands 0.133% (inactive); under `Cc1cnc(C(=O)NCCc2ccc(S(=O)(=O)NC(=O)NC3CCCCC3)cc2)cn1`, -0.253% (inactive); under `CN1CCC(=C2c3ccccc3CC(=O)c3sccc32)CC1`, -1.36% (inactive).
On the same count and under the same terms, next, `NCCCCCC(=O)O`: -1.36% (inactive); `CN1C(C(=O)Nc2ccccn2)=C(O)c2ccccc2S1(=O)=O`: -1.68% (inactive).
For `CC[N+](CC)(CC)CCOc1cccc(OCC[N+](CC)(CC)CC)c1OCC[N+](CC)(CC)CC`, the “activity, negative = inhibition” value is -0.808% (inactive).
Regarding `CN1CCC(=C2c3ccccc3C=Cc3ccccc32)CC1`, the “activity, negative = inhibition” value is 0.211% (inactive).
Still for that read-out and setting: next, `Clc1ccc(C(c2ccccc2Cl)C(Cl)Cl)cc1` (stereo not drawn): -1.52% (inactive).
Same read-out and setting: next, `COc1ccc(CCN(C)CCCC(C#N)(c2ccc(OC)c(OC)c2)C(C)C)cc1OC` (stereo not drawn): -1.69% (inactive); `CN(Cc1cnc2nc(N)nc(N)c2n1)c1ccc(C(=O)N[C@@H](CCC(=O)O)C(=O)O)cc1`: -2.21% (inactive).
Same read-out and setting: under `CN1CCN(C2=Nc3cc(Cl)ccc3Nc3ccccc32)CC1` stands -1.68% (inactive).
Turning to `CC(C)C(=O)Nc1ccc([N+](=O)[O-])c(C(F)(F)F)c1`, the “activity, negative = inhibition” value was -1.26% (inactive).
With `Clc1ccc2c(c1)C(N1CCNCC1)=Nc1ccccc1O2`, the “activity, negative = inhibition” value is -2.06% (inactive).
Same read-out and setting: next, `OCCN1CCN(CCCN2c3ccccc3Sc3ccc(C(F)(F)F)cc32)CC1`: -6.48% (inactive); `Cc1ccccc1N1C(=O)c2cc(S(N)(=O)=O)c(Cl)cc2NC1C` (stereo not drawn): -1.24% (inactive).
The same measure, in the same setting: next, `Fc1ccc([C@@H]2CCNC[C@H]2COc2ccc3c(c2)OCO3)cc1`: -0.148% (inactive).

Another assay addresses D(1A) dopamine receptor (Homo sapiens) (UniProt P21728). The experiment in a line: HTS Assay for Allosteric Agonists of the Human D1 Dopamine Receptor: Primary Screen for Agonists (AID 488981). The note with it: Inducible HEK293 T-REx D1 cells, calcium-flux fluorescence, 180 s kinetic; series mostly up to 41.8 µM; activation: at the top concentration. The gist of the method: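 Tetracycline-induced HEK293 T-REx cells force-coupled to calcium signalling were incubated overnight at 30 C and dye-loaded at room temperature. Calcium flux over 180 s after compound addition flagged agonists; a further 180 s read after EC20 dopamine flagged potentiators.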
As to `O=C1Cc2cc(CCN3CCN(c4nsc5ccccc45)CC3)c(Cl)cc2N1`, the “activation” value was -1.8% (inactive).
Same read-out and setting: next, `CC(CCc1ccc(O)cc1)NCCc1ccc(O)c(O)c1` (stereo not drawn): -0.159% (inactive); `COc1cc2c(c(OC)c1OC)-c1ccc(OC)c(=O)cc1[C@@H](NC(C)=O)CC2`: -0.0529% (inactive).
For `O=c1c(O)c(-c2ccc(O)c(O)c2)oc2cc(O)cc(O)c12`, the “activation” value was 11.2% (inactive).
Still for that read-out and setting: next, `CCOC(=O)Nc1ccc(NCc2ccc(F)cc2)nc1N`: 0% (inactive).
Same read-out and setting: under `CC(COc1ccccc1)N(CCCl)Cc1ccccc1` (stereo not drawn) stands 0.0529% (inactive).
`CN1C2CCC1CC(OC(=O)C(CO)c1ccccc1)C2` (stereo not drawn): the Potency entry was “inactive”.
With `Cc1cnc(C(=O)NCCc2ccc(S(=O)(=O)NC(=O)NC3CCCCC3)cc2)cn1`, the “activation” value was -1.27% (inactive).
On the same count and under the same terms, under `CN1CCC(=C2c3ccccc3CC(=O)c3sccc32)CC1` stands 19.5% (inactive); under `NCCCCCC(=O)O`, -0.423% (inactive); under `CN1C(C(=O)Nc2ccccn2)=C(O)c2ccccc2S1(=O)=O`, -1.11% (inactive).
Still for that read-out and setting: next, `CC[N+](CC)(CC)CCOc1cccc(OCC[N+](CC)(CC)CC)c1OCC[N+](CC)(CC)CC`: 0.211% (inactive); `CN1CCC(=C2c3ccccc3C=Cc3ccccc32)CC1`: 14.2% (inactive).
For the compound `COc1ccccc1OCCNCC(O)COc1cccc2[nH]c3ccccc3c12` (stereo not drawn), the “activation” value was 20.4% (inactive).
Still for that read-out and setting: next, `Clc1ccc(C(c2ccccc2Cl)C(Cl)Cl)cc1` (stereo not drawn): 2.64% (inactive); `COc1ccc(CCN(C)CCCC(C#N)(c2ccc(OC)c(OC)c2)C(C)C)cc1OC` (stereo not drawn): 10.7% (inactive).
The same measure, in the same setting: under `CN(Cc1cnc2nc(N)nc(N)c2n1)c1ccc(C(=O)N[C@@H](CCC(=O)O)C(=O)O)cc1` stands -0.688% (inactive); under `CC(C)C(=O)Nc1ccc([N+](=O)[O-])c(C(F)(F)F)c1`, 1.96% (inactive).
On to `C[C@H]1c2cccc(O)c2C(O)=C2C(=O)[C@]3(O)C(O)=C(C(N)=O)C(=O)[C@@H](N(C)C)[C@@H]3[C@@H](O)[C@@H]21`, for which the “activation” value was -1.06% (inactive).
Still for that read-out and setting: next, `CN(C)C(=O)C(CCN1CCC(O)(c2ccc(Cl)cc2)CC1)(c1ccccc1)c1ccccc1`: 24.5% (inactive); `OCCN1CCN(CCCN2c3ccccc3Sc3ccc(C(F)(F)F)cc32)CC1`: 12.9% (inactive); `Cc1ccccc1N1C(=O)c2cc(S(N)(=O)=O)c(Cl)cc2NC1C` (stereo not drawn): -0.159% (inactive).
